Drawing on PubChem BioAssay AID1645838 (ICCB-Longwood Screening Facility, Harvard Medical School, 2021), this text covers z-score, cell count and outcome for 35 compounds.

Structures are written as SMILES. Where “and” joins values, the source holds several entries; their conditions need not be identical. Equal entries are not always repeated. About 100 (5%) of roughly 2,000 compounds were called active. No stated cut-off is given here; in the data, active means z-score above about 2; inactive means the rest. Shown is part of a subset that was picked to be rich in actives.

The nature of this experiment: supercomplex reporter luminescence per Hoechst cell count – Hoechst nuclei count (AID 1645838).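 On all read-outs here: control cybrid cells.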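 On z-score: higher means more mitochondrial supercomplex formation.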 As to conditions: Cells, luminescence/Hoechst cell count ratio; for z-score: stronger effect = higher value; for cell count: measured here: cell number, Hoechst nuclei count.
Setting [1] is: library stock concentration (final well concentration not given) 80 uM.
[2] abbreviates: library stock concentration (final well concentration not given) 400 uM.
Where [3] appears, read: library stock concentration (final well concentration not given) 2 mM.
[4] abbreviates: library stock concentration (final well concentration not given) 10 mM.
Where [5] appears, read: library stock concentration (final well concentration not given) 46 uM.
Setting [6] is: library stock concentration (final well concentration not given) 278 uM.
Where [7] appears, read: library stock concentration (final well concentration not given) 1.67 mM.

Take `CCCCC/C=C\C/C=C\C/C=C\C/C=C\CCCC(=O)N[C@@H](C)CO`: the z-score is 0.0527 (inactive) and the cell count came out at 5800.
Regarding `CCCCC/C=C\C/C=C\C/C=C\C/C=C\CCCC(=O)NC(CO)CO`, the z-score was 4 (active) and the cell count turned out to be 4470.
For the compound `CCCCC/C=C\C/C=C\C/C=C\C/C=C\CCCC(=O)N[C@H](C)CO`, the z-score is -0.466 (inactive) and the cell count was determined as 6100.
Consider `CNCCCCCCN(C)N(O)N=O`, for which the z-score was 0.0102 (inactive) and the cell count worked out at 6050.
On the same counts, the results for `CCCCCCC(=O)O[C@H]1CC[C@H]2[C@@H]3C=CC4=CC(=O)CC[C@]4(C)[C@H]3CC[C@]12C` are -0.283 (inactive) and 5360.
Regarding `COC1C(OC(=O)NC(=O)CCl)CC[C@]2(CO2)[C@@H]1[C@@]1(C)OC1CC=C(C)C` (stereo not given in full), the z-score under setting [1] was -0.0262 (inactive), the z-score under setting [2] was 0.199 (inactive), the z-score under setting [3] was 1.06 (inactive) and the z-score under setting [4] is 2.72 (active). Also, the cell count runs as follows: under setting [1], 3980; under setting [2], 3760; under setting [3], 3110; under setting [4], 1800.
As for `c1cc2cc(N3CCNCC3)ccc2cn1`, the z-score is 0.406 (inactive) and the cell count stood at 4610.
On the same counts, the results for `CCCCC/C=C\C/C=C\C/C=C\C/C=C\CCCC(=O)NCCc1ccc(O)c(O)c1` are 0.0355 (inactive) and 5380.
On to `CS(=O)CCCCN=C=S` (stereo not given), for which the outcome (library stock 10 mM) is “inactive; censored for cell count”. In addition, the z-score under setting [1] is -0.41 (inactive), the z-score under setting [2] was -0.338 (inactive) and the z-score under setting [3] was 0.15 (inactive). Besides, the cell count by setting is: under setting [1], 6580; under setting [2], 6460; under setting [3], 5610.
Take `CCCCCCC(=O)CCCCCC/C=C/C[C@@H](O)[C@H](O)[C@@](N)(CO)C(=O)O`: the z-score is 5.47 (active) and the cell count is 4740.
`CCCCC/C=C\C/C=C\CCCCCCCC(=O)NCCO`: the outcome is “inactive; censored for cell count”.
Turning to `CCCCCCCC/C=C\CCCCCCCC(=O)N[C@H](C)CO`, the z-score was 0.127 (inactive) and the cell count was determined as 5170.
Consider `CCCCC/C=C\C/C=C\C/C=C\C/C=C\CCCC(=O)Nc1ccc([N+](=O)[O-])cc1`, for which the z-score is -0.128 (inactive) and the cell count came to 5210.
`CCCCC/C=C\C/C=C\C/C=C\C/C=C\CCCC(=O)NCCc1c[nH]c2ccc(O)cc12`: the z-score was 1.36 (inactive) and the cell count stood at 5300.
Regarding `O=NN(O)N1CCC[C@H]1C(=O)O`, the z-score was -0.00248 (inactive) and the cell count came out at 5130.
On the same counts, the results for `CN=C(NS(=O)(=O)c1ccc(Cl)cc1)N1C[C@@H](c2ccccc2)C(c2ccc(Cl)cc2)=N1` are -0.26 (inactive) and 5290.
For `Cc1sc2c(c1C)C(c1ccc(Cl)cc1)=NC(CC(=O)OC(C)(C)C)c1nnc(C)n1-2` (stereo not given), the z-score is 1.22 (inactive) under setting [1], 2.15 (active) under setting [2], 4.36 (active) under setting [3] and 5.69 (active) under setting [4]. The cell count under setting [1] came out at 5120, the cell count under setting [2] stood at 4600, the cell count under setting [3] is 3540 and the cell count under setting [4] amounted to 2860.
On to `Cc1sc2c(c1C)C(c1ccc(Cl)cc1)=NC(CC(N)=O)c1nnc(C)n1-2` (stereo not given), for which the z-score under setting [5] is 0.632 (inactive), the z-score under setting [6] was 2.69 (active), the z-score under setting [7] was 7.71 (active) and the z-score under setting [4] was 10.6 (active). Further, the cell count by setting is: under setting [5], 5970; under setting [6], 4460; under setting [7], 2880; under setting [4], 2360.
For the compound `Cc1sc2c(c1C)C(c1ccc(Cl)cc1)=NC(CC(=O)Nc1ccc(O)cc1)c1nnc(C)n1-2` (stereo not given), the z-score is 1.4 (inactive) under setting [1], 3.81 (active) under setting [2], 7.81 (active) under setting [3] and 8.99 (active) under setting [4]. Further, the cell count under setting [1] is 5230, the cell count under setting [2] is 4010, the cell count under setting [3] came to 2830 and the cell count under setting [4] came to 2330.
`C[N@@+]1(CC2CC2)CC[C@]23c4c5ccc(O)c4OC2C(=O)CC[C@@]3(O)C1C5` (stereo not given in full): the z-score is, setting by setting: under setting [1], 0.853 (inactive); under setting [2], 0.439 (inactive); under setting [3], 1.12 (inactive); under setting [4], 0.0218 (inactive). For the same compound, the cell count is, setting by setting: under setting [1], 4560; under setting [2], 4560; under setting [3], 3990; under setting [4], 4440.
Consider `CN=C(NS(=O)(=O)c1ccc(Cl)cc1)N1CC(c2ccccc2)C(c2ccc(Cl)cc2)=N1` (stereo not given), for which the z-score was 0.263 (inactive) and the cell count is 4560.
Taken in the same sequence, the figures for `CCCC(=O)N[C@H]1CCOC1=O` were -0.00429 (inactive) and 5280.
Turning to `O=C1C(=O)c2cccc3cccc1c23`, the outcome (library stock 10 mM) is “inactive; censored for cell count”. Besides, the z-score runs as follows: under setting [1], -0.293 (inactive); under setting [2], -0.13 (inactive); under setting [3], 0.0237 (inactive). Moreover, the cell count amounted to 5390 under setting [1], 5120 under setting [2] and 4940 under setting [3].
Regarding `CCCCC/C=C\C/C=C\C/C=C\C/C=C\CCCC(=O)OCCN`, the z-score is -1.23 (inactive) and the cell count worked out at 5760.
For `COc1nc(C)nc(NC(=O)NS(=O)(=O)c2ccccc2Cl)n1`, the z-score was 0.223 (inactive) under setting [5], 0.421 (inactive) under setting [6], 0.438 (inactive) under setting [7] and 0.591 (inactive) under setting [4]. The cell count is, setting by setting: under setting [5], 6660; under setting [6], 6640; under setting [7], 6690; under setting [4], 6980.
On to `NC(=NCCCC(N)C(=O)O)N[N+](=O)[O-]` (stereo not given), for which the z-score reads like this: under setting [5], -0.276 (inactive); under setting [6], -0.202 (inactive); under setting [7], -0.093 (inactive); under setting [4], -0.00821 (inactive). The cell count was determined as 5020 under setting [5], 4960 under setting [6], 5010 under setting [7] and 4490 under setting [4].
As to `O=C(NC(COc1ccc2[nH]c(=O)[nH]c2c1)c1ccccc1)c1cccn(Cc2ccc(F)c(F)c2)c1=O` (stereo not given), the z-score is -0.974 (inactive) and -0.18 (inactive) under setting [1]; -0.76 (inactive) and -0.318 (inactive) under setting [2]; -0.629 (inactive) and -0.22 (inactive) under setting [3]; -0.746 (inactive) and -0.664 (inactive) under setting [4]. Further, the cell count under setting [1] was 5360 and 6280; the cell count under setting [2] was 4530 and 6370; the cell count under setting [3] was 5030 and 6190; the cell count under setting [4] was 4470 and 5840.
For `CCCN(CCCN)N(O)N=O`, the z-score is 0.0434 (inactive) and the cell count came out at 5220.
For the compound `COc1ccc2cc(C(C#N)OC(=O)OCC3OC3c3ccccc3)ccc2c1` (stereo not given), the z-score was -0.334 (inactive) and the cell count worked out at 4870.
On to `CCCCCCCCCCCCCCCCOC[C@@H](O)COP(=O)([O-])OCC[N+](C)(C)C`, for which the z-score is -1.65 (inactive) and the cell count was 5770.
Turning to `CCCC[C@@H](C)C(OC(=O)C[C@@H](CC(=O)O)C(=O)O)C(C[C@@H](C)C[C@H](O)CCCC[C@@H](O)C[C@H](O)[C@H](C)N)OC(=O)C[C@@H](CC(=O)O)C(=O)O` (stereo not given in full), the z-score is -0.0113 (inactive) and the cell count is 5860.
With `NCCc1c(Cl)cccc1Cl`, the z-score is, setting by setting: under setting [1], 0.124 (inactive); under setting [2], 0.256 (inactive); under setting [3], 0.163 (inactive); under setting [4], -0.533 (inactive). The cell count by setting is: under setting [1], 5290; under setting [2], 5420; under setting [3], 5540; under setting [4], 5250.
As to `CCCCCCCCCCCCCCCC(=O)OC[C@H](COP(=O)([O-])OCC[N+](C)(C)C)OC(=O)CCCC=O`, the z-score is 0.248 (inactive) and the cell count is 4750.
As for `Cc1nc(-c2ccc(-c3ccc(C(=O)N4CCc5cc6c(cc54)C4(CCN(C)CC4)CO6)cc3)c(C)c2)no1`, the z-score reads like this: under setting [1], -0.255 (inactive); under setting [2], 0.0819 (inactive); under setting [3], -0.0801 (inactive); under setting [4], 3.86 (active). The cell count by setting is: under setting [1], 5300; under setting [2], 5160; under setting [3], 5100; under setting [4], 1770.
As for `CC1CNCCc2ccc(Cl)cc21` (stereo not given), the z-score under setting [1] is -0.315 (inactive), the z-score under setting [2] was -0.24 (inactive), the z-score under setting [3] was -0.135 (inactive) and the z-score under setting [4] is -0.0867 (inactive). The cell count is, setting by setting: under setting [1], 6030; under setting [2], 5570; under setting [3], 5830; under setting [4], 5720.
